Screens as filed in PubChem BioAssay.
Hits are enriched below; roughly 4.7% of the tested compounds scored in any of these assays.
D1 agonist = human D1 receptor agonism | P21728 | HEK293 T-REx D1 cells, calcium flux, agonist mode | activation, % at 2 µM | 360,000 compounds, 1% hits; also: 0% is about no effect
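Tetracycline-induced HEK293 TREx D1 cells, force-coupled to calcium signalling, were dye-loaded with a no-wash calcium kit. Compound was pin-added after a 10 s baseline. Fluorescence was read kinetically at 1 cycle/s for 180 s, with calcium rises flagged as agonism.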
D1 antag = blocks dopamine activation of the human D1 receptor | P21728 | HEK293 TREx D1 cells, calcium flux, dopamine EC80; hits give low values | activity change, negative = inhibition, % at 10 µM | 360,000 compounds, 3.2% hits | AID 504652; in the data active = activity change below about -30%; also: % is scaled to controls: 0 for no effect and ±100 for the full control effect
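After overnight tetracycline induction at 30 C, force-coupled D1 HEK293 cells took up a no-wash calcium dye at room temperature. Compounds were added and monitored 180 s, and the response to EC80 dopamine was then recorded.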
D1 PAM = potentiators of human D1 dopamine receptor; AID 504651; HEK293 TREx D1 cells, calcium flux, dopamine EC20 potentiation; P21728; potentiation, % at 10 µM; 360,000 compounds, 0.036% hits; in the data active = potentiation above about 30%; also: 0% is about no effect
TRHR ag = agonists of human TRH receptor. P34981. activation, % at 2 µM. TRHR cells, calcium flux fluo-8, FDSS agonist mode. 360,000 compounds, 0.18% hits; also: 0% is about no effect
Target sequence (P34981 whole entry, looked up): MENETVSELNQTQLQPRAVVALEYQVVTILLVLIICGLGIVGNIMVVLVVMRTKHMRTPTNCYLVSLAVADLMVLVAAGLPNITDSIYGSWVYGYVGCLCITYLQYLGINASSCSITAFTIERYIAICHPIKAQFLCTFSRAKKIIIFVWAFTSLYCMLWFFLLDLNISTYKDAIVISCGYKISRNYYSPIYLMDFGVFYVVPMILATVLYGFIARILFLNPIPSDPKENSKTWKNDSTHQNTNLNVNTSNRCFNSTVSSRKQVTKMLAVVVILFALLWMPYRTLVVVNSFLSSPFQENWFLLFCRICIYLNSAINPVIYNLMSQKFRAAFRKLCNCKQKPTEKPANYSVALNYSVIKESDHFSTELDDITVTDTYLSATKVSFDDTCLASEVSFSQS
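Steps: seed TRHR cells overnight; add fluo-8 no-wash Ca dye, RT 30 min–1.5 h; record 10 s baseline; pin-transfer compounds; monitor fluorescence 1 cycle/s for the agonist window. Calcium increases flag candidate agonists.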
TRHR enhancer = allosteric enhancers of human TRH receptor. P34981. TRHR cells, fluo-8 calcium fluorescence, EC20 TRH enhancement. enhancement, % at 2 µM. 360,000 compounds, 0.66% hits. AID 493056; in the data active = enhancement above about 30%; also: 0% is about no effect
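TRHR-expressing cells loaded with fluo-8 calcium dye were read kinetically (ex 480/em 530) during compound addition, then stimulated with an EC20 of TRH (10 nM final). Enhancement of the Gq-mediated intracellular calcium response was scored.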
Starred values were filed as active, the others as inactive; ! = not confirmed by another sample. Rule as the data show it, unless noted: active = activation above about 30%; inactive = the rest.

`CCOC(=O)C1CCCN(c2c(N3CCN(c4ccccn4)CC3)c(=O)c2=O)C1` (stereo unspecified) gave D1 agonist 1, D1 antag -52*, D1 PAM -12, TRHR ag 0 and TRHR enhancer 3.
For CCC(C)NC(=O)c1cccc(NC(=O)c2nsc3ccccc23)c1 (stereo unspecified) the results were D1 agonist 2, D1 antag -21, D1 PAM -3, TRHR ag 0 and TRHR enhancer 1.
COc1ccc(Nc2ncc(C(=O)N3CCN(c4cccc(Cl)c4)CC3)c3ccccc23)cc1 was read as D1 agonist -1, D1 antag -5, D1 PAM -1, TRHR ag 0 and TRHR enhancer 2.
Screening COc1ccc(CCC(=O)OC(C)C(=O)c2ccc(C)cc2)cc1 (stereo unspecified) returned D1 agonist 10, D1 antag -36*, D1 PAM -6, TRHR ag -1 and TRHR enhancer -3.
COc1ccc2c(c1)CC(C(=O)NCCCN1CCN(c3ccc(F)cc3)CC1)CO2 (stereo unspecified) was read as D1 agonist 13, D1 antag 11, D1 PAM -2, TRHR ag 0 and TRHR enhancer -12.
CC1CCN(S(=O)(=O)c2nnc(NC(=O)c3ccc(C(C)C)cc3)s2)CC1 was read as D1 agonist 3, D1 antag 7, D1 PAM -3, TRHR ag 1 and TRHR enhancer 2.
For Cc1nnc(SCC(=O)NC2CC2)s1 the results were D1 agonist 1, D1 antag -48*, D1 PAM -1, TRHR ag 0 and TRHR enhancer -1.
`O=c1c2c([nH]n1-c1ccccc1)CCCC2` gave D1 agonist 1, D1 antag -1, D1 PAM 4, TRHR ag 0 and TRHR enhancer 4.
Cc1ccc2[nH]c(=O)c3cc(C(=O)N(CCCOC(C)C)Cc4ccco4)sc3c2c1 was read as D1 agonist 1, D1 antag 4, D1 PAM -2, TRHR ag 2 and TRHR enhancer 42*!.
COc1ccc2nc(-c3ccccc3)cc(C(=O)OCC(=O)N3CC(C)OC(C)C3)c2c1 (stereo unspecified) was read as D1 agonist 1, D1 antag -7, D1 PAM 1, TRHR ag 4 and TRHR enhancer 41*.
Screening CCCCC(=O)Nc1nc(C)c(C(C)=O)s1 returned D1 agonist 3, D1 antag -50*, TRHR ag 0 and TRHR enhancer 4.
Screening O=C(CCS(=O)(=O)c1cc2c(cc1Cl)NC(=O)CO2)NCc1ccc(F)cc1 returned D1 agonist 1, D1 antag -35*, D1 PAM -6, TRHR ag 0 and TRHR enhancer -4.
`CCOc1ccc(NC(=O)CN2CCN(CC(=O)Nc3ccc(Cl)c(C(F)(F)F)c3)CC2)cc1` gave D1 agonist 10, D1 antag -17, D1 PAM -2, TRHR ag 1 and TRHR enhancer 36*.
`Cc1ccc(C2=NN(C(=O)CNCCO)C(c3cccs3)C2)cc1` (stereo unspecified) gave D1 agonist 2, D1 antag -33*, D1 PAM -5, TRHR ag 1 and TRHR enhancer 3.
For CN(C)c1ccc(/C=c2\sc3nc(-c4ccccc4)nn3c2=O)cc1 the results were D1 agonist 6, D1 antag -57*, D1 PAM -9, TRHR ag 6 and TRHR enhancer -3.
Screening Cc1cccc(C)c1NC(=S)N1CCOCC1 returned D1 agonist 4, D1 antag -5, D1 PAM 1, TRHR ag 1 and TRHR enhancer 3.
CC(C)CNC1CCS(=O)(=O)C1 (stereo unspecified) was read as D1 agonist 1, D1 antag -13, D1 PAM 10, TRHR ag -1 and TRHR enhancer -2.
`Cn1c(=O)c2c(nc(NCCO)n2CCc2ccccc2)n(C)c1=O` gave D1 agonist 2, D1 antag -79*, D1 PAM -6, TRHR ag 0 and TRHR enhancer -2.
For COc1cc(OC)cc(C(=O)NC(C(=O)Nc2ccc3c(c2)OCO3)C(C)C)c1 (stereo unspecified) the results were D1 agonist 3, D1 antag -9, TRHR ag 1 and TRHR enhancer 0.
For CCc1ccc(NC(=O)Nc2cccs2)cc1 the results were D1 agonist 11, D1 antag -37*, D1 PAM -7, TRHR ag 1 and TRHR enhancer -5.
CCN1CCOC(=O)C1CC(=O)Nc1ccc(C)c(Cl)c1 (stereo unspecified) was read as D1 agonist -1, D1 antag 0, D1 PAM -4, TRHR ag 1 and TRHR enhancer -1.
For O=C1c2ccccc2-c2onc3ccc(NCc4ccco4)c1c23 the results were D1 agonist 122*, D1 antag -2, D1 PAM -8, TRHR ag 63* and TRHR enhancer 7.
For O=C(Nc1nc(-c2ccc(-c3ccccc3)cc2)cs1)c1cc([N+](=O)[O-])ccc1N1CCOCC1 the results were D1 agonist 0, D1 antag -36*, D1 PAM -7, TRHR ag -3 and TRHR enhancer -3.
`CCc1ccccc1NC(=O)c1nnn(CC(=O)Nc2c(C)cc(C)cc2C)c1N` gave D1 agonist 2, D1 antag 2, D1 PAM 0, TRHR ag 1 and TRHR enhancer 1.
Screening Cc1ccc(NC(=O)Nc2ccccc2CC[N+](=O)[O-])cc1 returned D1 agonist 9, D1 antag -32*, D1 PAM -7, TRHR ag 0 and TRHR enhancer 2.
For CCCN1C(=O)/C(=C\C=C2/C=CN(CC)c3ccccc32)SC1=S the results were D1 agonist 1, D1 antag 2, D1 PAM -1, TRHR ag 0 and TRHR enhancer 2.
`Cc1cc2c(s1)c1cnn(Cc3c(F)ccc(F)c3Cl)c(=O)c1n2C` gave D1 agonist 7, D1 antag 5, D1 PAM 5, TRHR ag 1 and TRHR enhancer 2.
